Screening data: PubChem BioAssay, several laboratories
Anthrax LF inh2: blocks Bacillus anthracis lethal factor protease. P15917. multiplex microsphere protease cleavage assay, LF. inhibition, % at 10 µM. hit rate 0.12% among 360,000; also: plate controls were buffer without enzyme for full effect and enzyme alone for no effect
DUSP3 inh: inhibitors of human VHR1 phosphatase (DUSP3); recombinant VHR phosphatase, pNPP absorbance; hit rate 0.52% among 290,000; P51452; inhibition, % at 13.3 µM; in the data active = inhibition above about 50%
Target sequence (P51452 whole entry, looked up): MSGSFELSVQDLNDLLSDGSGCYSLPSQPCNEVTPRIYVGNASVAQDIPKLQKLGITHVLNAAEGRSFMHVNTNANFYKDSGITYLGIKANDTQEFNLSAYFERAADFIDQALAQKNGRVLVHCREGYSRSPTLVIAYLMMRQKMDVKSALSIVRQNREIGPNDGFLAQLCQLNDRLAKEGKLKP
BoNT-A LC inh2: BoNT A light chain protease inhibition; multiplex microsphere protease substrate cleavage, flow cytometry; hit rate 0.17% among 360,000; inhibition, % at 10 µM; AID 588499; also: plate controls were buffer without enzyme for full effect and enzyme alone for no effect
MazEF act: MazEF (E. coli) toxin RNase activation | P0AE70 | FAM/BHQ RNA-DNA oligo cleavage fluorescence, 5 h | activation, % at 20 µM | hit rate 0.32% among 350,000 | AID 504720; in the data active = activation above about 50%
Target sequence (P0AE70 whole entry, looked up): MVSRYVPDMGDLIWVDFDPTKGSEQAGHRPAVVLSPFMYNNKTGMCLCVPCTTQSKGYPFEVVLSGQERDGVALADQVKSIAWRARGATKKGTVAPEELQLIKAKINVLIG
Autofluor counter: flagged as autofluorescent in microsphere protease counterscreen | compound autofluorescence counterscreen, microsphere flow cytometry; active compounds read high | fluorescence intensity (no concentration beside the values) | hit rate 3.1% among 360,000 | AID 624483; in the data active = fluorescence intensity above about 16000; inconclusive = no clear call, values can overlap the other calls
BoNT F protease: inhibitors of Botulinum neurotoxin F light chain protease. Multiplex microsphere protease cleavage assay, flow cytometry. inhibition, % at 10 µM. hit rate 0.22% among 360,000. AID 588497; in the data active = inhibition above about 35%, passing the limit was not always enough; inconclusive = no clear call, values can overlap the other calls; also: plate controls were buffer without enzyme for full effect and enzyme alone for no effect
The depositor's hits bear a star; ? = inconclusive; nt = not tested or not shown. In the library only some 4.1% were active in any assay of this set; here they are far more common. Rule as the data show it, unless noted: active = inhibition above about 30%; inconclusive = no clear call, values can overlap the other calls; inactive = below that.

SMILES	Anthrax LF inh2	DUSP3 inh	BoNT-A LC inh2	MazEF act	Autofluor counter	BoNT F protease
c1ccc(OCc2nc3ccccc3[nH]2)cc1	-5	-2	0	2	22117*	-2
CCCn1c(C(=O)c2ccccc2)nc2ccccc21	-3	27	-1	-8	4448	-9
CCC[C@H]1CN(c2ccccc2)C(=O)[C@@H]1CC(=O)NC	-4	nt	0	-6	3421	-2
CC1(C)C2CCC(C2)C1(C)NC(=O)CNCc1cccs1 (stereo not drawn)	0	51*	1	2	2418	3
Cc1cc([N+](=O)[O-])nn1CC(=O)N(C)C1CCCCC1	-1	-14	-1	6	5158	0
c1coc(Cn2c(SCc3nc4ccccc4[nH]3)nnc2-c2cccs2)c1	1	22	2	1	18667*	3
CCCOc1ccc(NC(=O)C2CC(=O)N3CCCN=C3S2)cc1 (stereo not drawn)	0	10	2	3	23005*	0
CNc1ncnc2c1ncn2[C@H]1CN(C2CCCC2)C[C@@H](CO)O1	5	nt	0	nt	2881	1
Cc1ncsc1C(=O)Nc1nc2c(s1)CC(C)CC2 (stereo not drawn)	-6	4	-1	-2	16464*	-2
Cc1cc(C)cc(N(C(=O)c2csnn2)C(C(=O)NC2CCCC2)c2ccccn2)c1 (stereo not drawn)	-9	14	-4	-22	3109	-11
Cc1ccc2c(c1)[C@H]1[C@H](CO2)[C@H](c2ccccc2)[C@]2(C)C(=O)N(Cc3ccc(F)cc3)CC(=O)N12	-4	nt	0	310*	4079	0
CCOC(=O)c1cc(NC(=O)C2C3C=CC(O3)C2C(=O)O)cc(C(=O)OCC)c1 (stereo not drawn)	-10	32	-3	4	3494	-13
O=C1[C@@H]2[C@H](Cc3ccc(O)cc3)N[C@]3(C(=O)Nc4ccccc43)[C@@H]2C(=O)N1c1ccc(F)cc1	15	22	-1	nt	9543	2
O=c1[nH]c(CSc2nnc(-c3ccccc3)n2-c2ccccc2)nc2ccccc12	2	43	0	0	2014	-8
COc1ccccc1-n1c([S-])c(C(=O)Nc2ccccc2C(F)(F)F)[n+]2ccc(C(=O)NCCO)cc12	12	6	36*	-7	4782	6
Cc1ccc(C)n1-c1ccc(C(=O)N2CCOCC2)cc1	-1	-22	?	-12	22385*	-1
Cc1ccc2ncc([N+](=O)[O-])n2c1	-1	13	3	-1	21684*	4
CCc1ccc(NCCC(=O)c2ccc(Cl)cc2)cc1	-5	24	-1	3	7029	-8
CCn1c(O)c(C=Nc2ccc(N3CCOCC3)cc2)c(=O)n(CC)c1=S	10	-4	3	-241	9832	2
CCc1ccc2c(F)cccc2n1	-7	nt	0	nt	5432	-7
CCc1ccc(NC(=O)CC2NCCNC2=O)cc1 (stereo not drawn)	0	-4	0	8	11220	-3
COc1ccccc1NC(=O)N1CCN(c2cc(-c3ccccc3)nc3ncnn23)CC1	-1	21	?	2	22826*	0
Cc1ccc(S(=O)(=O)N(C)c2ccc(OCC(=O)Nc3cc(C(=O)O)ccc3Cl)cc2)cc1	nt	nt	nt	1	nt	nt
Cc1oc(-c2ccc(Cl)cc2)nc1CN1CCCC(C(=O)NCc2ccccn2)C1 (stereo not drawn)	-2	29	0	1	22724*	1
N[C@@H](Cc1ccccc1)c1nnc(SCc2ccccc2Cl)o1	1	2	?	-2	19863*	-5
SMILES	Anthrax LF inh2	DUSP3 inh	BoNT-A LC inh2	MazEF act	Autofluor counter	BoNT F protease
CC1CCc2nc(NC(=O)C3CC3)sc2C1 (stereo not drawn)	1	30	0	11	2754	4
CC(C)N(Cc1ccccc1)C(=O)CN1C(=O)c2ccccc2C1=O	-10	10	0	20	4105	7
O=C(CN1C(=O)C(=O)N(C2CCCC2)C1=O)Nc1cc(Cl)ccc1[N+](=O)[O-]	-10	nt	1	-4	6538	-8
Cc1cc(N2CCCC2)c(F)cc1/C=C\[N+](=O)[O-]	35*	-26	62*	27	9071	22
CCCC(=O)N1CCN(c2ccc([N+](=O)[O-])c(NC(C)c3ccccc3)c2)CC1 (stereo not drawn)	-3	10	-1	-8	16602*	-4
CNc1ncnc2c1ncn2[C@H]1CN(Cc2ccc(-c3ccccc3)cc2)C[C@@H](CO)O1	0	nt	0	nt	3587	-3
COc1ccc(C(=O)N/N=C/c2ccc(SC)cc2)cc1	-1	-14	0	-5	2264	-4
COc1ccc(C(=O)CN(C(=O)c2ccc(Cl)cc2)N2C(=O)C3CCCCC3C2=O)cc1 (stereo not drawn)	-21	4	?	7	11113	38*
COc1ccc2c(c1)S/C(=C\C(=O)c1ccncc1)N2C	-11	5	3	141*	2915	-32
Cc1ccc(S(=O)(=O)N(CC(=O)Nc2cccnc2)c2ccccc2C)cc1	-19	12	-4	-7	3429	-3
CCOC(=O)c1nn(-c2ccc(F)cc2)c2nc(CC(C)C)c(C#N)c(=O)n12	-20	25	8	10	18268*	12
CCNC(=O)CN(c1ccc(CC)cc1)S(C)(=O)=O	-2	11	?	12	23318*	0
Cc1ccc(Cl)cc1NC(=O)Nn1cnnc1	5	27	1	-1	5920	4
CCCC1=C(C(=O)OCC)C(c2cc(Cl)cc(OC)c2OCc2ccccc2)NC(=O)N1 (stereo not drawn)	0	37	2	2	21474*	2
CCn1nc([N+](=O)[O-])c(C(C#N)c2nc3cc(C(F)(F)F)ccc3s2)c(Cl)c1=O (stereo not drawn)	-3	9	2	-3	22515*	0
O=C(NCCCO)C12CC3CC(CC(C3)C1)C2	-2	nt	0	5	7533	-2
COc1c(C)cc(S(=O)(=O)N2CCOCC2)c(C)c1C	-2	14	0	-12	3950	-2
O=C(CN(Cc1ccccc1)S(=O)(=O)c1ccc(Br)cc1)NCc1ccco1	-7	-1	-5	-3	23735*	-9
O/N=C/c1cccn1-c1ccc(O)cc1	-1	14	-1	6	23862*	-4
COc1ccc(CNc2oc(C)nc2C#N)cc1	1	9	?	10	20862*	-4
CCCC(=O)N1CCC1(C)C(=O)Nc1cc(OC)ccc1OC (stereo not drawn)	-5	nt	0	nt	2966	-3
CCCCCCn1c(CN2CCN(Cc3ccccc3)CC2)nc2c1c(=O)n(C)c(=O)n2C	-1	-1	-1	-6	20131*	-3
Cc1ccc(NC(=O)NC2(C(=O)NCc3ccco3)CCCCC2)cc1	5	-16	1	9	5672	-4
CCc1nc(SCc2nc3ccccc3[nH]2)c2oc3ccccc3c2n1	-8	19	5	2	17511*	5
